Screening results deposited in PubChem BioAssay by Buhrlage Lab, Dana-Farber Cancer Institute and Novartis Institutes for BioMedical Research (Cambridge, Mass).
The list is not random: actives were taken first. Their share in the collection is about 12%.
OTUD3 block = inhibitors of human OTUD3 deubiquitinase | purified OTUD3, Ub-rhodamine fluorescence, 2 h | inhibition, % at 25 µM | 47,000 tested, 0.7% active
USP17 inh = inhibitors of human USP17 deubiquitinase; Ubiquitin carboxyl-terminal hydrolase 17-like protein 5 (Homo sapiens), A8MUK1; purified USP17, Ub-rhodamine cleavage fluorescence, 3 h; inhibition, % at 50 µM; 47,000 tested, 6.5% active; AID 1645855, 2021
USP28 inh = inhibitors of human USP28 deubiquitinase | Ubiquitin carboxyl-terminal hydrolase 28 (Homo sapiens), Q96RU2 | purified USP28, Ub-rhodamine cleavage fluorescence, 30 min | inhibition, % at 25 µM | 47,000 tested, 3% active
USP30 block = inhibitors of human USP30 deubiquitinase; AID 1645860, 2021; inhibition, % at 25 µM; Ubiquitin carboxyl-terminal hydrolase 30 (Homo sapiens), Q70CQ3; 47,000 tested, 5.3% active; purified USP30, Ub-rhodamine cleavage fluorescence
Target sequence (Q70CQ3 whole entry, looked up): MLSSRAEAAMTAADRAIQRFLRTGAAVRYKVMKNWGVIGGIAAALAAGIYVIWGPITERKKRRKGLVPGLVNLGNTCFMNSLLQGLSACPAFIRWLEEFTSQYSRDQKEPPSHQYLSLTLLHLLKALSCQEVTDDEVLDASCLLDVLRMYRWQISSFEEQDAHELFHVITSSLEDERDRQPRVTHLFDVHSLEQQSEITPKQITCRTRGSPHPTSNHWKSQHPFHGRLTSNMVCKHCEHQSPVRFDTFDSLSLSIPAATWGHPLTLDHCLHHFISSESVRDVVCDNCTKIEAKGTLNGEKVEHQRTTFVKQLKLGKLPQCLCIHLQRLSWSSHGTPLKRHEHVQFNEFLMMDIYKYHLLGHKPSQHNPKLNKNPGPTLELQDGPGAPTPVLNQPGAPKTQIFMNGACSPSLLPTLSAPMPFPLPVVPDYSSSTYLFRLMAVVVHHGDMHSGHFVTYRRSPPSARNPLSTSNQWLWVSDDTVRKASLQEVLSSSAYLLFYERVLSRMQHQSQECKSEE
* = called active by the depositor; i = inactive; x = no result shown. Rule as the data show it: active = inhibition above about 30%; inactive = the rest.

SMILES	OTUD3 block	USP17 inh	USP28 inh	USP30 block
CN(C)C1CCN(C(=O)c2cc(-c3ccn(C4CCCC4)n3)n3ccccc23)C1 (stereo not drawn)	-41	-65	-31	-196
Cc1ccc(C(=O)Nc2cc3c4c(c2)CC(=O)N4CCC3)cc1C	8	10	72*	-5
NS(=O)(=O)c1cccc(NCc2nc3scc(-c4ccccc4)c3c(=O)[nH]2)c1	10	43*	48*	32*
Cc1ccccc1CNc1nc2ccncc2n(C(C)C)c1=O	0	5	15	8
CC(CNC(=O)Cn1c(=O)c2cccn2c2ccccc21)c1ccccc1 (stereo not drawn)	11	17	14	32*
CN(C)CCCN(C(=O)CS(=O)(=O)c1ccc(F)cc1)c1nc2ccccc2s1	9	0	12	20
CN1CC(=O)N(C2CCNC2)Cc2c(NCc3ccc(Cl)cc3)ncnc21 (stereo not drawn)	0	-24	31*	9
Cc1cnc(C(=O)N2CCCC(c3ncc(Cc4ccc(F)cc4)o3)C2)cn1 (stereo not drawn)	10	6	14	31*
COc1ccc(-c2nc3c(s2)CN(S(=O)(=O)c2c(C)noc2C)CC3)cc1OC	8	0	-5	-42
O=C(CCCn1c(=O)c2ccccc2n(CC(=O)Nc2ccc(Br)cc2F)c1=O)NCc1ccccc1Cl	11	41*	15	-15
COc1ccc(NC2=C(Sc3ccccc3)C(=O)N(c3cc(C)cc(C)c3)C2=O)cc1	-4	-14	-5	-9
COc1nc(OC)nc(N2CCC(NC(=O)C(Cc3ccccc3F)NC(C)=O)CC2)n1 (stereo not drawn)	3	14	5	42*
COc1ccc(C)cc1NC(=O)c1ccc(COc2ccc(F)cc2)o1	-8	-13	15	-18
Cc1ccc(NC(=O)c2cnc(N3CCOCC3)nc2)cc1F	-1	89*	27	46*
CS(=O)(=O)c1cccc(NC(=O)C2CC(=O)Nc3ccccc32)c1 (stereo not drawn)	6	9	5	17
N#Cc1ccc(C(=O)N2CC(C(=O)NC3CCCC3)C3(CCOCC3)C2)cc1 (stereo not drawn)	5	10	2	16
COc1ccc(NC(=O)c2ccc3ccnc(N4CCN(c5ccc(OC)cc5)CC4)c3c2)cc1	-8	47*	-8	-16
CCCCc1nc2sc3c(SCC(=O)Nc4cccc(C)c4)ncnc3c2c2c1CCC2	-8	64*	4	-12
Cc1c(-c2noc(-c3ccccn3)n2)nnn1-c1ccc(F)cc1	0	72*	0	61*
Cn1c(=O)c2c(C(=O)N3CCN(c4ccc(Cl)cc4)CC3)cc(=O)n(C)c2n(C)c1=O	-3	16	3	12
C/C=C/C(O)C(C)(C)C1C/C=C\C2OC2/C=C/C(OC)Cc2nc(co2)C(=O)OC(C(C)(C)C(O)/C=C/C)C/C=C\C2OC2/C=C/C=C\c2nc(co2)C(=O)O1 (stereo not drawn)	-10	14	-19	-114
COc1ccc(/C=C/c2nc(-c3ccc(F)cc3)cs2)c(OC)c1	-23	-9	-14	-90
COc1ccc(C(=O)OC(C(=O)c2c[nH]c3ccccc23)c2ccccc2)c(OC)c1 (stereo not drawn)	-39	-23	-42	-210
O=C(c1ccc(CS(=O)c2ccc(Cl)cc2)o1)N1CCN(c2ccccc2)CC1 (stereo not drawn)	3	-1	7	6
O=C(NCc1ccc(N2CCOCC2)nc1)c1ccc(F)c(F)c1	-3	-6	-2	6
SMILES	OTUD3 block	USP17 inh	USP28 inh	USP30 block
O=C1c2ccccc2NC2(C(=O)Nc3ccc(Br)cc32)N1c1ccccc1 (stereo not drawn)	76*	24	86*	19
O=C(NCc1ccco1)c1ccc(Cn2c(=O)c3sccc3n(Cc3cc(=O)n4ccccc4n3)c2=O)cc1	17	70*	50*	40*
Clc1ccc2c(Nc3ccc4c(c3)OCO4)ccnc2c1	10	56*	43*	53*
Cn1c(=O)c2c(-c3ccccc3)n(-c3ccc4c(c3)OCCO4)cc2n(C)c1=O	-16	32*	-16	-52
O=c1c(-c2ccc(O)cc2)coc2cc(O)cc(O)c12	-10	-6	-7	-4
Cc1ccc(CNC(=O)C2CC(=O)N(c3ccc(OCC(=O)Nc4ccc(C)cc4C)cc3)C2)cc1 (stereo not drawn)	13	0	-4	0
COc1ccc(/C=C/C(=O)N2c3ccccc3CC2C)cc1OC (stereo not drawn)	-9	-16	-4	-17
Cc1cc(C(=O)N2CCN(C3CCN(Cc4ccc(Cl)o4)CC3)C(=O)C2)c(C)o1	-210	-152	-261	i
COc1ccccc1NC(=O)CSc1nc(C)nc2c1oc1ccccc12	15	26	18	35*
CCCCCC(=O)N1CCC(c2nc3c(nnn3Cc3ccccc3)c(=O)[nH]2)CC1	0	2	5	-1
COc1ccc(CNC(=O)COc2ccccc2-c2nnc(-c3ccccc3)o2)c(OC)c1	-8	-1	-12	0
COCC(=O)Nc1cc(F)c2nc(N3CCOCC3)ccc2c1	-12	63*	-2	-31
Cc1cccc2sc(NC(=O)c3nnn(-c4ccc(F)cc4)n3)nc12	3	56*	15	19
NS(=O)(=O)c1nnc(NC(=O)c2ccccn2)s1	10	-40	0	1
CC(=O)c1ccc(N2C(=O)N(Cc3cccc([N+](=O)[O-])c3)c3ccccc3S2(=O)=O)cc1	15	14	18	53*
Cc1ccc(C2=NC3(CCN(C(=O)Cc4ccccc4)CC3)NC2=O)cc1	7	7	0	12
Cc1cc(C(=O)N2CCCC2c2ccnc(=O)[nH]2)c2c(C)noc2n1 (stereo not drawn)	0	-3	0	-15
Cc1ccc2[nH]c(=O)c(CN(CC3CCCO3)S(=O)(=O)c3ccccc3)cc2c1 (stereo not drawn)	21	53*	15	37*
CCOc1ccc2c(c1)c(=O)c(C(=O)c1ccc(F)cc1)cn2CC(=O)Nc1ccc(F)cc1	5	41*	x	x
O=C(Nc1ccc2c(c1)OCCO2)C1CCN(C(=O)c2cc(-c3cccnc3)n[nH]2)CC1	-4	-3	53*	6
O=C(NC1CCCCC1)N1CCN(c2cnn3c(C4CC4)nnc3c2)CC1	0	-4	1	0
CC1CCN(C(=O)CCS(=O)(=O)c2ccc3c(c2)NC(=O)CCS3)CC1	-4	-30	-6	-32
C=C1CCC[C@]2(C)C[C@H]3OC(=O)C(CN4CCC(C(=O)OCC)CC4)[C@H]3CC12 (stereo partly drawn)	-3	-2	-1	4
COc1ccc(C2c3[nH]c4ccccc4c3C[C@H]3C(=O)N(c4ccccc4C(=O)NC4CCCCC4)C(=O)N23)cc1 (stereo partly drawn)	-79	-115	-168	i
COc1cc(NC(=O)Cn2nc(-c3ccc(F)cc3)ccc2=O)ccc1-n1cnnn1	19	79*	15	43*
Cc1ccc(-c2onc3ccc(C(=O)NC4CCN(Cc5ccccc5)CC4)cc23)cc1	-26	-7	-54	-95
O=C(CSc1ncnc2c1oc1ccccc12)NC1CCCCC1	14	11	11	33*
Cc1cc2cc3c(cc2n2c(=O)n(CCN4CCCC4)nc12)OCO3	4	47*	10	42*
